Source: PMC6919601, “Identification of Plasmodium dipeptidyl aminopeptidase allosteric inhibitors by high throughput screening” (PLoS ONE, 2019)
Hit rate of the full screen: of about 110,000 compounds, about 230 (0.21%) showed an effect of 50% or more. Only a selection was taken, and strong results are over-represented in it overall.

Target: DPAP1 (Plasmodium falciparum, UniProt Q8IIJ9)
Test: primary screen, percent inhibition; read by cleavage of a fluorogenic dipeptide substrate; higher = more effect of the substance
Set-up: species or system P. falciparum D10 trophozoite lysates; single well
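Note: 30 min substrate incubation versus DMSO and 10 µM JCP410 controls.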

Sequence of DPAP1 (Q8IIJ9 whole entry, looked up): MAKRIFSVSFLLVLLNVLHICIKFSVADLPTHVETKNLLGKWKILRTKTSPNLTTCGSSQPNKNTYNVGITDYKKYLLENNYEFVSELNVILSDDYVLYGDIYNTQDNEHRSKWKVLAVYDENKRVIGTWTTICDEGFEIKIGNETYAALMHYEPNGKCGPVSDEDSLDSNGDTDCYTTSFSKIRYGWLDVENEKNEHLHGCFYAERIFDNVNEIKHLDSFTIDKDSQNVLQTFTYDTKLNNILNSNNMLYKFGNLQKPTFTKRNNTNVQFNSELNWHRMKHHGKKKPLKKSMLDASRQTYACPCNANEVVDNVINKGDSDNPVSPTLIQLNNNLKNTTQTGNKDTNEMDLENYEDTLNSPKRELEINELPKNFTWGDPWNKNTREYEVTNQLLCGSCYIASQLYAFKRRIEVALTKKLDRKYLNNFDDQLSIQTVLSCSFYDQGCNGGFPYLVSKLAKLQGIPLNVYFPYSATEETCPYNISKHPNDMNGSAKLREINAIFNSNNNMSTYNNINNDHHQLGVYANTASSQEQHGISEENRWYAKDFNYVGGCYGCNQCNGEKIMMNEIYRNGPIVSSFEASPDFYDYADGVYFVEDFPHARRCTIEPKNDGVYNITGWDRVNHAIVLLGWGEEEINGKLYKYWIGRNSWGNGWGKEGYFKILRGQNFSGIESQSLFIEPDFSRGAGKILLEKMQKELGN

Row | SMILES | % Inhibition @ 10 uM
1 | COc1ccc(-n2c(=S)[nH]c3sc4c(c3c2=O)CCC4)cc1 | 84.1%
2 | CCCCCCc1cc2cc(C(=O)O)c(=O)oc2cc1O | 4.08%
3 | Cc1ccc(-n2c(=S)[nH]c3sc4c(c3c2=O)CCCCC4)cc1 | 11.5%
4 | Cc1ccccc1-c1ccccc1N | -0.305%
5 | COc1ccc(C2CC(=O)N3CN(Cc4ccccc4)CSC3=C2C#N)cc1OC (centres unmarked) | 6.73%
6 | CC(=O)Nc1ccc(Nc2nc(-c3c(C)nc4cc(C)ccn34)cs2)cc1 | 25.6%
7 | CCOC(=O)N1CCN(C(=O)CSc2nc(-c3ccc(C)cc3)cn2-c2ccc(OC)cc2)CC1 | 77.3%
8 | COc1ccc2cc3cc(C(=O)NCCN4CCc5ccccc5C4)sc3nc2c1 | 4.61%
9 | CCc1nnc(NC(=O)c2sc3nc(-c4cccs4)cc(C(F)(F)F)c3c2N)s1 | 0.487%
10 | O=C(c1ccco1)N1CCN(C2CCC(c3ccccc3)CC2)CC1 (centres unmarked) | -0.274%
11 | O=C(Nc1nccs1)c1ccc(COc2ccccc2Cl)o1 | -5.98%
12 | Cc1cccc(-n2c(C)cc(/C=C3\C(=N)N4N=C(S(C)(=O)=O)SC4=NC3=O)c2C)c1 | 52.6%
13 | COc1ccccc1Oc1ccc(S(=O)(=O)Nc2cccc(C(C)=O)c2)cc1 | 67.2%
14 | CSc1nnc2c(n1)[nH]c1ccc(C)cc12 | 2.51%
15 | COc1ccc(C2CC(=O)N3CN(Cc4ccccc4)CSC3=C2C#N)c(OC)c1 (centres unmarked) | 32.1%
16 | CN1CCN(C(=O)c2ccc(-c3ccccc3)cc2)CC1 | 2.6%
17 | COc1ccc(CN2CCN(Cc3cccc(F)c3)CC2)c(OC)c1OC | 5.99%
18 | CCOc1ccc(C2CC(=O)N3CN(C(C)c4ccccc4)CSC3=C2C#N)cc1 (centres unmarked) | 53.1%
19 | CC(=O)NCCSc1nc(-c2cccs2)cc(-c2ccc(F)cc2)c1C#N | 5.65%
20 | CCOc1cc(C2c3c(-c4ccccc4O)n[nH]c3C(=O)N2Cc2ccco2)ccc1O (centres unmarked) | 52.6%
21 | CCCCN(CC)C(=O)c1noc2c1COc1ccccc1-2 | -1.72%
22 | CCOC(=O)c1c(CC(C)C)csc1NC(=O)c1ccc(C)cc1 | -5.9%
23 | c1ccc2c(Cc3c[nH]c4ccccc34)c[nH]c2c1 | -0.0372%
24 | CCc1c(C#N)c(SC)nc(C)c1C(=O)Nc1ccccc1 | 1.43%
25 | CCOc1ccc(C2CC(=O)N3CN(Cc4cccnc4)CSC3=C2C#N)cc1 (centres unmarked) | 56%
26 | O=C(c1cccnc1)c1conc1C(=O)c1ccc(Br)cc1 | 91.9%

Row | SMILES | % Inhibition @ 10 uM
27 | CCCCNC(=O)C(CC)n1nc(C)c2sc3ccccc3c2c1=O (centres unmarked) | -2.61%
28 | Cc1ccccc1OCC(O)CN1CCN(CC(O)COc2ccccc2C)CC1 (centres unmarked) | -0.053%
29 | CCn1c(C(=O)N2CCC(C(=O)NCCC(C)C)CC2)cc2sccc21 | 92.1%
30 | CC(C)(C)C1CCC(OC(=O)CCC(=O)Nc2ccccc2)CC1 (centres unmarked) | 3.16%
31 | CC(=O)ONc1ccc(NC=C2C(=O)N(C)C(=O)N(C)C2=O)cc1 | 8.6%
32 | N#CC1=C2SCC(O)(c3ccccc3)N2C(=O)CC1c1cccs1 (centres unmarked) | -4.74%
33 | Cc1ccc(S(=O)(=O)NC(CC(=O)O)c2cccs2)cc1 (centres unmarked) | 3.64%
34 | COc1ccc(CNC(=O)c2cc3c(O)nc4ccc(C)cc4c3s2)cc1 | 1.72%
35 | CCSc1nc(N)c(C#N)c(CC)c1C#N | 23.3%
36 | COc1cccc(C2CC(=O)N3CN(C4CCCCC4)CSC3=C2C#N)c1OC (centres unmarked) | 21.8%
37 | O=C1CC(Sc2ccccn2)C(=O)N1c1ccc(Br)cc1 (centres unmarked) | 2.38%
38 | Sc1nnc2[nH]c3ccccc3c2n1 | 56.9%
39 | Cc1ccccc1CSCC(=O)NC1CCCC1 | 2.15%
40 | CCC1CCc2c(sc(N)c2C#N)C1 (centres unmarked) | 11.8%
41 | COC(=O)/C(C#N)=C/c1c(Oc2cccc(C)c2C)nc2ccccn2c1=O | -5.1%
42 | CN(C)c1ccc(NC(=O)Nc2ccc(Cl)cc2)cc1 | 0.51%
43 | CN1CSC2=C(C#N)C(c3ccc(Br)cc3)CC(=O)N2C1 (centres unmarked) | 43.4%
44 | CC1=C(C)CC(C(=O)Nc2cccc(F)c2)C(C(=O)O)C1 (centres unmarked) | -2.22%
45 | COc1ccc(C2=NN3C(C2)c2cccc(OC)c2OC3(C)C)cc1 (centres unmarked) | 38.5%
46 | COCCN1C(=O)/C(=C/c2ccc(C)cc2)S/C1=N\c1ccccc1 | -11.1%
47 | CCOC(=O)c1cnn2c(C(F)(F)F)cc(C)nc12 | -3.53%
48 | CCCNc1nc(-c2ccc(C)cc2)cs1 | 3.33%
49 | Nn1c(S)nnc1-c1ccccc1 | 1.63%
50 | COc1ccc(C(=O)N2CCC(N3CCCCCC3)CC2)cc1 | 1.91%
51 | COc1cccc(CN2CCN(Cc3cccc(C)c3)CC2)c1OC | -4.16%
52 | CCCCNC(=O)c1cnn2c(C(F)F)cc(-c3ccccc3)nc12 | 4.08%

Row | SMILES | % Inhibition @ 10 uM
53 | COc1ccc(C2C3CCc4cc(OC)ccc4C3=NN2/C(C)=C/C(C)=O)cc1 (centres unmarked) | 58.5%
54 | Cc1nc2scc(C)n2c(=O)c1S(=O)(=O)NC1CCN(Cc2ccccc2)CC1 | -3.32%
55 | N#Cc1c(C(F)(F)F)cc(-c2cccs2)nc1S | 88.5%
56 | CCc1ccc(NC(=O)C2CCN(S(=O)(=O)c3cc(Cl)ccc3Cl)CC2)cc1 | -4.06%
57 | Cc1ccc(CNS(=O)(=O)c2cn(C)cn2)cc1 | 1.47%
58 | N#Cc1c(C(F)(F)F)cc(-c2cccs2)nc1SCc1ccncc1 | 57.7%
59 | O=c1oc2c3c(c(Cl)cc2c2c1CCCC2)OCN(Cc1ccco1)C3 | 4.13%
60 | CN(C)c1ccc(NC(=O)NC2CCCCC2)cc1 | -12.2%
61 | COc1ccc(S(=O)(=O)Nc2cccc(C(C)=O)c2)cc1 | -1.92%
62 | CCOC(=O)C1=C(O)/C(=C\c2cc(C)n(-c3cc(C)ccc3OC)c2C)N=C1C | 3.47%
63 | NC(=O)c1c(NC(=O)C2CC2)sc2c1CCCCCC2 | 5.39%
64 | COc1ccc(C(=O)NCc2nnc(SCC(=O)NCC3CCCO3)o2)cc1 (centres unmarked) | 8.26%
65 | Cc1nc2c(nc(C)n2-c2ccccc2)s1 | 2.92%
66 | COCCNC(=O)CCN1C(=O)c2ccccc2Sc2ncccc21 | -2.97%
67 | CCc1nn(-c2cc(Oc3ccc(C)cc3)ncn2)c(N)c1C(N)=O | 60.5%
68 | CCOc1ccc(C2CC(=O)N3CN(Cc4ccccc4)CSC3=C2C#N)cc1 (centres unmarked) | 48.5%
69 | CCCC1CCc2c(sc(NC(=O)C3CCCO3)c2C(N)=O)C1 (centres unmarked) | 1.57%
70 | COc1ccc(OC)c(C2CC(=O)N3CN(C4CCCCC4)CSC3=C2C#N)c1 (centres unmarked) | 9.77%
71 | N=C(NOC(=O)C12CC3CC(CC(C3)C1)C2)c1ccc(Cl)cc1 | -0.597%
72 | CC1(C)OCCN1C(=O)C(=O)c1c[nH]c2ccccc12 | -2.68%
73 | CC1CCCCN1CCNc1ncnc2onc(-c3ccc(Cl)cc3)c12 (centres unmarked) | -3.95%
74 | CCN1CCN(C(=O)C2CC(c3ccc(OC)cc3)=NO2)CC1 (centres unmarked) | 1.62%
75 | CN(Cc1ccccc1)Cc1ccc(O)cc1 | -1.78%
76 | OC1(c2ccc(Cl)cc2)CCN(Cc2ccc(F)c(F)c2)CC1 | -7.42%
77 | Cc1sc2[nH]c(=O)n(-c3ccc(Cl)c(Cl)c3)c(=O)c2c1C | -0.711%
78 | O=c1c2c3c(sc2[nH]c(=S)n1Cc1ccccc1)CCCC3 | 3.06%

Row | SMILES | % Inhibition @ 10 uM
79 | CCc1nc2ccccc2c(NC(=O)CN2CCCC2)c1C | -4.96%
80 | CCOc1ccc(C(=O)NCC2CCN(C(=O)c3ccc(OCC)cc3)CC2)cc1 | 5%
81 | Clc1ccc(-c2nn3c(C4COc5ccccc5O4)nnc3s2)cc1 (centres unmarked) | 53.7%
82 | NCCSc1nnc2c(n1)[nH]c1ccccc12 | 77.5%
83 | CCn1nc(C)c(C(=O)Nc2ccn(Cc3ccccc3)n2)c1C | 3.21%
84 | COc1cccc2c(O)c(C(=O)O)cnc12 | 0.51%
85 | Cc1ccc(CNC(=O)C2CCCN(S(=O)(=O)c3cccc4nonc34)C2)cc1 (centres unmarked) | -0.668%
86 | Cc1ccc(C2C(C#N)=C(N)SC(N)=C2C#N)s1 | 55.8%
87 | CCCCSCCCNC(=O)C1CCC(CNS(=O)(=O)c2ccc(C)cc2)CC1 (centres unmarked) | 5.47%
88 | CCc1c(C#N)c(N)nc(S)c1C#N | 74.5%
89 | N#CC1=C(N)SC(N)=C(C#N)C1c1cccs1 | 40.6%
90 | COCCN1C(=O)/C(=C/c2cccc(C)c2)S/C1=N\c1ccccc1 | 64.4%
91 | CCC1CCC(NCCN(C)C)CC1 (centres unmarked) | -3.42%
92 | CCCCc1nc(N)c(C#N)c(-c2ccccc2)c1CCC | 97.8%
93 | O=c1c2c3c(sc2[nH]c(=S)n1Cc1ccccc1)CCC3 | 21%
94 | Cc1cc(C)c2oc(C(=O)Nc3nnc(C(C)C)s3)cc(=O)c2c1 | 53.6%
95 | Cc1ccc(-c2cc(C(F)F)n3ncc(C(=O)NC(C)c4ccccc4)c3n2)cc1 (centres unmarked) | 0.778%
96 | Cc1nc2scc(C)n2c(=O)c1S(=O)(=O)N1CCc2ccccc2C1 | -0.984%
97 | O=C(Cc1nnc(-c2ccc(Br)cc2)o1)NC1CCN(Cc2ccccc2)CC1 | 2.28%
98 | CCN(CC)CCCNc1cnnc2c(Cl)cccc12 | -4.4%
99 | CCn1c(C(=O)N2CCC(C(=O)NCCOC)CC2)cc2sccc21 | 4.95%
100 | Cc1cc(S(=O)(=O)N(Cc2ccccc2)Cc2ccccc2Cl)ccc1-n1cnnn1 | 58.7%
101 | Cc1nc(O)nc(O)c1S(=O)(=O)N1CCN(CCOc2ccc(Cl)cc2)CC1 | -1.38%
102 | Cc1ccccc1C1CC(=O)N2CN(C3CCCCC3)CSC2=C1C#N (centres unmarked) | 24%
103 | CCOC(=O)/C=C(\C)N1N=C2c3ccc(OC)cc3CCC2C1c1ccc(OC)cc1 (centres unmarked) | 60.6%
104 | N#CCCN1CCN(C2=NC(=O)/C(=C\c3ccc(-c4ccc(Cl)cc4)o3)S2)CC1 | -2.8%
